# Reference: PubChem BioAssay (Tox21)
# Records with an inconclusive call do not appear. Where a call stands in place of a potency, no number is given. A number with no mark means an inactive call. The source made the active and inactive calls. Calls come from the whole dose curve; as a rule, active = well fitted curve in the direction sought with a large enough effect in the repeat runs; inconclusive = weak or mixed curves; inactive = no such curve, though single readings can be large; an effect the other way counts as inactive or inconclusive.
# Experiments:
# [1] = A CellTox Green Cytotoxicity Assay to monitor cytotoxicity in HEK293 cells - 40 hour (AID 1224871); note: nearly all actives have a fitted effect of over 45% in size; note: potency is the fitted concentration of half-maximal effect
# How it was run: (§1)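 HEK293 cells premixed with CellTox Green dye were seeded at 600 cells/well and left 5 h at 37 C/5% CO2 before pin transfer of 23 nL compound in DMSO. Fluorescence from dye bound to dead-cell DNA was read during 40 h treatment.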
# [2] = qHTS RealTime-Glo MT Cell Viability Assay in HepG2 cells - 8 hour (AID 1224873); note: nearly all actives have a fitted effect of over 55% in size; note: potency is the fitted concentration of half-maximal effect
# How it was run: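 HepG2 cells mixed with RealTime-Glo MT reagents (NanoLuc plus cell-permeant prosubstrate) were seeded at 600 cells/well, incubated 5 h at 37 C/5% CO2, then pinned with compounds in DMSO; nonlytic luminescence tracked viability during 40 h treatment.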
# [3] = qHTS RealTime-Glo MT Cell Viability Assay in HEK293 cells - 40 hour (AID 1224874); conditions: RealTime-Glo luminescence; max response: stronger effect = lower value; note: nearly all actives have a fitted effect of over 50% in size; note: potency is the fitted concentration of half-maximal effect
# How it was run: (§2)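 HEK293 cells mixed with RealTime-Glo reagents (NanoLuc plus cell-permeant prosubstrate) at 600 cells/well, preincubated 5 h at 37 C/5% CO2, then given 23 nL compound in DMSO. Nonlytic luminescence from viable cells was read at 0, 8, 16, 24, 32 and 40 h.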
# [4] = A CellTox Green Cytotoxicity Assay to monitor cytotoxicity in HEK293 cells - 24 hour (AID 1224875); note: nearly all actives have a fitted effect of over 45% in size; note: potency is the fitted concentration of half-maximal effect
# How it was run: as §1
# [5] = A CellTox Green Cytotoxicity Assay to monitor cytotoxicity in HepG2 cells - 16 hour (AID 1224876); note: nearly all actives have a fitted effect of over 45% in size; note: potency is the fitted concentration of half-maximal effect
# How it was run: (§3)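 HepG2 cells were seeded together with the CellTox Green dye at 600 cells/well, left 5 h at 37 C/5% CO2, then given compounds in DMSO. Fluorescence from dye bound to dead-cell DNA was read repeatedly over 40 h of treatment at 37 C.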
# [6] = qHTS RealTime-Glo MT Cell Viability Assay in HepG2 cells - 32 hour (AID 1224877); note: nearly all actives have a fitted effect of over 55% in size; note: potency is the fitted concentration of half-maximal effect
# How it was run: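 Tox21 10K library screened in qHTS format on HepG2 cells carrying RealTime-Glo reagents. Compounds were added after a 5 h preincubation, and the luminescent signal from continuous culture was measured repeatedly during 40 h treatment.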
# [7] = A CellTox Green Cytotoxicity Assay to monitor cytotoxicity in HepG2 cells - 24 hour (AID 1224878); note: nearly all actives have a fitted effect of over 45% in size; note: potency is the fitted concentration of half-maximal effect
# How it was run: as §3
# [8] = qHTS RealTime-Glo MT Cell Viability Assay in HEK293 cells - 0 hour (AID 1224880)
# How it was run: as §2
# [9] = A CellTox Green Cytotoxicity Assay to monitor cytotoxicity in HepG2 cells - 40 hour (AID 1224879); note: nearly all actives have a fitted effect of over 40% in size; note: potency is the fitted concentration of half-maximal effect
# How it was run: as §3
# [10] = qHTS RealTime-Glo MT Cell Viability Assay in HEK293 cells - 16 hour (AID 1224872); note: top concentration of the series differs between compounds; nearly all actives have a fitted effect of over 50% in size
# How it was run: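 Luminescence generated by NanoLuc from substrate produced by living HEK293 cells served as the viability signal. Each value reflects the reading at its stated time point during continuous 40 h compound exposure at 37 C.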
Structure (SMILES),Potency [1],Potency [2],max response [3] [%],Potency [4],Potency [5],Potency [6],Potency [7],Potency [8],Potency [9],Potency [10],Potency [3]
O=S(=O)(Oc1ccc(Cl)cc1)c1ccccc1,inactive,inactive,-29.4,inactive,inactive,inactive,inactive,inactive,–,–,–
CCCCNc1ccc(C(=O)OCCOCCOCCOCCOCCOCCOCCOCCOCCOC)cc1,inactive,inactive,–,inactive,inactive,inactive,inactive,inactive,inactive,–,–
CO[C@@H]1[C@H](OC(=O)/C=C/C=C/C=C/C=C/C(=O)O)CC[C@]2(CO2)[C@H]1[C@@]1(C)O[C@@H]1CC=C(C)C,inactive,inactive,18.9,inactive,inactive,inactive,inactive,inactive,inactive,–,–
CCc1c(C(=O)NN2CCCCC2)nn(-c2ccc(Cl)cc2Cl)c1-c1ccc(Br)cc1,inactive,–,–,inactive,inactive,–,inactive,inactive,inactive,inactive,–
COc1ccc(S(=O)(=O)N2C(=O)[C@@](c3ccccc3OC)(N3C[C@H](O)C[C@H]3C(=O)N(C)C)c3cc(Cl)ccc32)c(OC)c1,inactive,–,–,inactive,inactive,–,inactive,inactive,inactive,–,49 µM (active)
CC(C)C[C@H]1C(=O)N2CCC[C@H]2[C@]2(O)O[C@](NC(=O)[C@@H]3C=C4c5cccc6[nH]c(Br)c(c56)C[C@H]4N(C)C3)(C(C)C)C(=O)N12,inactive,13.2 µM (active),–,inactive,inactive,13.2 µM (active),inactive,inactive,inactive,–,–
COc1cc(Cl)ccc1Oc1ccc(Cl)cc1Cl,inactive,inactive,-24.6,inactive,inactive,inactive,inactive,inactive,inactive,–,–
CCOc1ccc(O)cc1,inactive,–,–,inactive,inactive,inactive,inactive,inactive,inactive,–,11 µM (active)
Cc1nn(C)c(Oc2ccccc2)c1/C=N/OCc1ccc(C(=O)OC(C)(C)C)cc1,inactive,–,–,inactive,inactive,inactive,inactive,inactive,inactive,–,0.0062 µM (active)
CC(C)(COC(=O)c1ccccc1)COC(=O)c1ccccc1,inactive,inactive,-28.7,inactive,inactive,inactive,inactive,inactive,inactive,–,–
Cc1ccc(C(=O)Oc2ccc(C(O)CNC(C)(C)C)cc2OC(=O)c2ccc(C)cc2)cc1 (stereo not drawn),23.9 µM (active),21.3 µM (active),–,23.9 µM (active),21.3 µM (active),23.9 µM (active),21.3 µM (active),inactive,19 µM (active),–,–
CCN(CC)CCOC(=O)C(c1ccccc1)C1CCCCC1 (stereo not drawn),21.3 µM (active),inactive,–,23.9 µM (active),–,–,23.9 µM (active),inactive,21.3 µM (active),–,–
Cc1cccc(Nc2ccccc2)c1,34.7 µM (active),–,-10.8,38.9 µM (active),43.6 µM (active),inactive,38.9 µM (active),inactive,–,–,–
Cn1c(=O)cc(Oc2ccc(F)cc2F)c2cnc(NCC(C)(C)O)nc21,inactive,inactive,–,inactive,inactive,inactive,inactive,inactive,inactive,–,–
COc1cc2nc(Cl)nc(N)c2cc1OC,inactive,inactive,–,inactive,inactive,inactive,inactive,–,inactive,–,–
O=C(O)c1ccc(S(=O)(=O)O)cc1C(=O)O,inactive,inactive,–,inactive,inactive,inactive,inactive,inactive,inactive,–,–
CCCCC(CC)CN1C(=O)C2C3C=CC(C3)C2C1=O (stereo not drawn),30.9 µM (active),inactive,–,–,inactive,inactive,inactive,inactive,inactive,–,–
OCCN1CCN(CCCN2c3ccccc3C=Cc3ccccc32)CC1,inactive,–,–,inactive,inactive,inactive,inactive,inactive,inactive,inactive,–
c1ccc(C(O[C@H]2CCCN(CCc3ccc4c(c3)OCO4)C2)c2ccccc2)cc1,inactive,inactive,-24.8,inactive,–,inactive,–,inactive,–,–,–
CCOc1ccc(N)c([N+](=O)[O-])c1,inactive,inactive,–,inactive,inactive,inactive,inactive,inactive,inactive,–,–
N=c1ccn2c(n1)O[C@H]1[C@H](O)[C@@H](CO)O[C@H]12,inactive,inactive,22.1,inactive,–,inactive,–,–,54.9 µM (active),–,–
CNCCCCOc1ccccc1Cc1ccccc1,–,inactive,–,–,23.9 µM (active),–,23.9 µM (active),inactive,23.9 µM (active),–,23.9 µM (active)
Clc1ccc2c(c1)CCc1cccnc1C2=C1CCNCC1,–,–,–,inactive,–,26.8 µM (active),23.9 µM (active),–,–,inactive,–
O=C1[C@H]2CCCC[C@H]2C(=O)N1CCCCN1CCN(c2nsc3ccccc23)CC1,–,inactive,–,inactive,inactive,inactive,inactive,–,–,–,–
C[C@H](CCC(=O)O)[C@H]1CC[C@H]2[C@@H]3CC[C@@H]4C[C@H](O)CC[C@]4(C)[C@H]3C[C@H](O)[C@]12C,–,inactive,-23.1,–,inactive,inactive,inactive,inactive,inactive,inactive,–
